Experimental data taken from PubChem BioAssay AID1851 (National Center for Advancing Translational Sciences (NCATS), 2009).
Out of some 16,000 compounds screened, about 2,600 (16%) were called active. Roughly 20% stayed inconclusive and do not appear here. The call rests on the fitted dose curve; in most records, active means well fitted curve in the direction sought with a large enough effect; inconclusive means small, poorly fitted or top-dose-only effect, or effect the other way; inactive means no such curve, though single readings can be large or run the other way. Only a sample is shown.

The molecules below were run against Cytochrome P450 2D6 (Homo sapiens) (UniProt P10635) (assay: Cytochrome panel assay with activity outcomes). Conditions: recombinant CYP, pro-luciferin dealkylation, luminescence, p450-cyp2d6; series mostly up to 57.1 µM.
Cytochrome P450 2D6 (Homo sapiens), sequence (P10635 whole entry, looked up): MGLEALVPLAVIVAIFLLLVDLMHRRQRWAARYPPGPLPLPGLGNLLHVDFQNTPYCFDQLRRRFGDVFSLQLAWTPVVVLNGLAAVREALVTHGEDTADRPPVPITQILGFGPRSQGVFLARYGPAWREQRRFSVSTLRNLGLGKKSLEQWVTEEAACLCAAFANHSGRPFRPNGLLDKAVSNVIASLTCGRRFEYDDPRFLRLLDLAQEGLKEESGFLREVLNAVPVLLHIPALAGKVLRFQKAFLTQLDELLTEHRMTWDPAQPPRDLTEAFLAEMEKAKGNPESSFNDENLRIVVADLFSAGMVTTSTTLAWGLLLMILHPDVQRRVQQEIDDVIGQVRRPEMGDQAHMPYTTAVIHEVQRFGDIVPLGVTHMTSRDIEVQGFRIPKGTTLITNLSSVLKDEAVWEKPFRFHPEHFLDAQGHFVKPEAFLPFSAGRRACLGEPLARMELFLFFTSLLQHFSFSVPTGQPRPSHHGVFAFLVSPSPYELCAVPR
On the % scale 0 is the no-effect control and ±100 the full control effect.

SMILES	AC50	activity, negative = inhibition
COc1cc(CNC(C)(C)CO)ccc1OCC(=O)Nc1ccc(Br)cc1	5.01 µM (active)	–
COc1cccc(Cn2c(=O)cnc3cnc(OC)nc32)c1	inactive	–
COCCn1c(=O)c(-c2cn(C)c3ccccc23)nc2cnc(Oc3cccc(Cl)c3)nc21	inactive	–
Cc1ccc(CNC(=O)COC(=O)c2cnccn2)cc1	inactive	–
COC(=O)C(C)(C(=O)OC)c1ccc([N+](=O)[O-])cn1	inactive	–
N[C@]1(C(=O)O)CCc2cc(P(=O)(O)O)ccc21	inactive	–
CCCC1CCC(c2ccc(C(N)=O)cc2)CC1 (stereo not drawn)	inactive	–
CCc1cc(Cl)c(OC)c(C(=O)NC[C@@H]2CCCN2CC)c1O	0.0501 µM (active)	–
CCc1ccc(N2CC(C)Cn3c2nc2c3c(=O)n(CCN3CCOCC3)c(=O)n2C)cc1 (stereo not drawn)	inactive	–
COc1ncc2ncc(=O)n(CCC#N)c2n1	inactive	–
CCSc1nc2nc(C)cc(C)n2n1	inactive	–
Cc1cccc(NC(=O)Cn2c(=O)n3nc(CCn4nc(C)cc4C)nc3c3ccccc32)c1	14.1 µM (active)	–
COc1cccc(C2C3=C(CC(C)(C)CC3=O)OC(N)=C2[N+](=O)[O-])c1 (stereo not drawn)	inactive	–
NC(=O)c1nn(-c2ccccc2)c(=O)cc1O	inactive	–
COc1cccc(/C=N\NC(=O)c2cc(OCC(F)(F)F)ccc2OCC(F)(F)F)c1	inactive	–
COc1ccc(/C=N/n2c(C)nnc2C)c(OC)c1	inactive	–
O=[N+]([O-])c1cc(/C=N/O)ccc1SCc1ccccc1	inactive	–
COCCn1c(=O)c(-c2cc(F)cc(F)c2)nc2cnc(Oc3ccccc3)nc21	inactive	–
O=[N+]([O-])c1ccc(-c2cnc(SCc3ccccc3Cl)[nH]2)cc1	12.6 µM (active)	–
O=C1CN(c2nc(-c3ccccc3)c3cc(Br)ccc3n2)c2ccccc2N1	inactive	–
C[C@@H](CN1CCC(Cc2ccccc2)CC1)[C@H](O)c1ccc(O)cc1	1 µM (active)	–
NC/C=C\C(=O)O	inactive	–
COC(=O)[C@@H]1[C@@H]2C[C@H]3c4[nH]c5cc(OC)ccc5c4CCN3C[C@@H]2C[C@H](OC(=O)c2cc(OC)c(OC)c(OC)c2)[C@H]1OC	inactive	–
CCN1CCN(c2nc(C)c3c(n2)CCCC3=O)CC1	inactive	–
Cc1nc(N=Nc2cc(S(=O)(=O)O)ccc2S(=O)(=O)O)c(COP(=O)(O)O)c(C=O)c1O	inactive	–
c1ccc(CNc2nc(-c3ccc4c(c3)OCO4)nc3ccccc23)cc1	12.6 µM (active)	–
Cc1ccccc1Cn1nc(C)c(NC(=O)c2sc3ccccc3c2Cl)c1C	inactive	–
CON(C)C(=O)c1nnc2c(n1)[nH]c1ccccc12	–	-2.74% [at 11.4 µM] (inactive)
